FBA Mtb inh: inhibitors of M. tuberculosis fructose-bisphosphate aldolase | purified M. tuberculosis FBA, fluorescence read-out | inhibition, % at 1 µM | actives 2.3% (n = 360,000) | P9WQA3; in the data active means inhibition above about 27%;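 further: 0% = vehicle and 100% = reference inhibitor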
CCHF vOTU inh: blocks the CCHF virus ovarian tumor domain protease; inhibition, % at 11.5 µM; CCHFV vOTU protease, Pep-AMC fluorescence; actives 0.55% (n = 370,000); further: 0% = vehicle wells with enzyme and 100% = no enzyme wells
RecA intein inh: inhibitors of M. tuberculosis RecA intein splicing; actives 0.75% (n = 290,000); P9WHJ3; cell-free RecA intein splicing, fluorescence; inhibition, % (no concentration beside the values); in the data active means inhibition above about 30%;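 further: 0% = vehicle wells and 100% = reference inhibitor control wells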
Target sequence (P9WHJ3 whole entry, looked up): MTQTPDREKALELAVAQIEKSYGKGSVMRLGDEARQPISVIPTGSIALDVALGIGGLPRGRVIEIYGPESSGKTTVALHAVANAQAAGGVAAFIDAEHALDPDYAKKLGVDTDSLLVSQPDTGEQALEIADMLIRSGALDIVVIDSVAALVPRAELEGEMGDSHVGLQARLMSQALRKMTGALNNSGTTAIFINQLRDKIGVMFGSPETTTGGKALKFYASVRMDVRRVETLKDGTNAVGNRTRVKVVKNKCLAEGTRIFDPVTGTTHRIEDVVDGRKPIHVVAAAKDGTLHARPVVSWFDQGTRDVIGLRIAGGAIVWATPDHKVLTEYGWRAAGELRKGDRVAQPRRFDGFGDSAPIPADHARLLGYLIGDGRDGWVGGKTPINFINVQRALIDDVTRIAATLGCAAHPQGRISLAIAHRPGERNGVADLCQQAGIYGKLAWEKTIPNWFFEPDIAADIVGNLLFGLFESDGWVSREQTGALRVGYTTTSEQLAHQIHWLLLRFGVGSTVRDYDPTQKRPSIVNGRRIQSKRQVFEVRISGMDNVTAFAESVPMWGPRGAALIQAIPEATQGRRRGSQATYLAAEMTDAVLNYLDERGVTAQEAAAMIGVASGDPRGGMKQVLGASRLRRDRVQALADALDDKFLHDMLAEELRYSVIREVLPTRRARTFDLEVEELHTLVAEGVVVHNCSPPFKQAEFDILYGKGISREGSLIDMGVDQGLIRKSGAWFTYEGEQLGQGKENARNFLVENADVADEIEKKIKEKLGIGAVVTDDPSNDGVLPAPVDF
GDH-TPI inh: counter-screen for M. tuberculosis FBA inhibitors: GDH-TPI coupled enzymes. GDH-TPI coupled enzyme counterscreen, NADH absorbance. inhibition, % at 4.8 µM. AID 588335. actives 1.2% (n = 360,000);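 further: 0% = DMSO wells and 100% = wells lacking the enzyme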
SARS 3CLpro inh: SARS-CoV 3CLpro protease inhibition; recombinant SARS-CoV 3CLpro, quenched FRET peptide cleavage; inhibition, % at 6 µM; actives 0.14% (n = 290,000); in the data active means inhibition above about 12%
VHR inh abs: blocks human VHR1 dual specificity phosphatase; P51452; actives 0.52% (n = 290,000); inhibition, % at 13.3 µM; recombinant VHR phosphatase, pNPP absorbance; in the data active means inhibition above about 50%
* = called active by the depositor; i = inactive; · = no result given; + = active, no number. Hits are enriched below; roughly 4.7% of the tested compounds scored in any of these assays. Unless noted, no stated cut-off is given here; in the data, active means inhibition above about 30%; inactive means the rest.

SMILES | FBA Mtb inh | CCHF vOTU inh | RecA intein inh | GDH-TPI inh | SARS 3CLpro inh | VHR inh abs
O=C1CN(C(=O)CNCc2ccccc2)c2ccccc2N1 | 3 | 16 | -1 | 14 | 0 | 52*
CCc1ccccc1NC(=O)c1ccc2nc(N3CCOCC3)sc2c1 | 6 | 0 | 1 | 7 | -2 | 10
CN(Cc1ccco1)C(=O)c1cccc2c1C(=O)N(Cc1cccnc1)C2 | · | 0 | · | · | · | ·
COc1cccc(/C=N/Nc2nc3ccccc3n3cnnc23)c1O | -5 | 0 | -5 | 21 | 3 | 16
COc1ccc(NC(C)=O)cc1CNC(=O)CN1CCOCC1 | 2 | -13 | 0 | 10 | 0 | -4
COc1cccc(-n2sc3c(c2=S)-c2cc(OC)ccc2NC3(C)C)c1 | 1 | 7 | -6 | 7 | -1 | 15
O=C1CSC(c2ccc([N+](=O)[O-])cc2)N1c1ccc(O)cc1 (stereo unspecified) | -3 | 3 | 3 | 6 | -3 | 57*
CC1CCC/C(=C\c2ccc(O)cc2)C1=O (stereo unspecified) | 0 | 4 | 2 | 32* | · | ·
COC(=O)Cc1c(C)c2ccc(OCC(=O)N(C)C3CCS(=O)(=O)C3)cc2oc1=O (stereo unspecified) | 114* | -54 | -1 | 17 | 5 | 8
CCCc1cc(=O)oc2cc(OC(=O)CN3C(=O)NC4(CCCC4)C3=O)ccc12 | + | -323 | 0 | 16 | · | ·
Cc1c(CC(=O)N[C@H](C(=O)O)C(C)C)c(=O)oc2cc3c(cc12)CCC(C)(C)O3 | 153* | -156 | 1 | 23 | -3 | -5
Cc1cc(Br)ccc1NC(=O)C1CCN(S(=O)(=O)c2cnc[nH]2)CC1 | 0 | -2 | 1 | 0 | -2 | 24
Cc1cccn2c(=O)c3cc(C(=O)NCCc4ccccc4)c(=N)n(CCCn4ccnc4)c3nc12 | 129* | -114 | -6 | -4 | -4 | 10
C[C@H](CO)N1C[C@H](C)[C@@H](CN(C)S(C)(=O)=O)OCc2cnnn2CCCC1=O | -2 | 1 | · | 2 | · | ·
Brc1ccc2nc(-c3c[nH]c4ccccc34)cn2c1 | -2 | 3 | 4 | 7 | -5 | 21
COC(=O)c1nccnc1N | 146* | -123 | · | -2 | · | ·
COc1ccc2[nH]c(C(=O)NCc3ccccc3)c(C)c2c1 | 40* | -15 | 0 | 3 | -1 | 48
CCOC(=O)c1cc2c(=O)n3ccccc3nc2n(Cc2ccco2)c1=NC(=O)c1cccnc1 | 131* | -86 | -234 | 14 | -3 | 19
COc1ccc(NC(=O)/C(=C\c2ccc(OC)c(OC)c2)NC(=O)c2ccco2)cc1 | 0 | 14 | 0 | 37* | 4 | 1
CN(CC(=O)Nc1ccccc1Cl)C(=O)COC(=O)CSc1ccc(Cl)cc1 | 2 | -1 | · | 2 | · | ·
Cc1ccccc1Nc1nc(NCc2ccco2)c2ccccc2n1 | 2 | 11 | 28 | 0 | -3 | 22
CC1CCN(C(=O)c2ccc3c(c2)C(=O)c2ccccc2-3)CC1 | 0 | -5 | · | 4 | · | ·
C[C@@H]1CN(c2ccc(N3CCN(C(=O)OC(C)(C)C)C[C@@H]3C)cc2C#N)CCN1Cc1ccccc1 | · | -10 | · | · | · | ·
Cn1c(=O)c(-c2ccccc2)nn2c3ccccc3nc12 | -1 | -5 | -1 | 14 | -5 | 16
O=C(NCCNC(=O)Oc1cccc2ccccc12)Oc1cccc2ccccc12 | 5 | 14 | · | 2 | · | ·
SMILES | FBA Mtb inh | CCHF vOTU inh | RecA intein inh | GDH-TPI inh | SARS 3CLpro inh | VHR inh abs
CC1(Cc2cc(Cl)ccc2C(F)(F)F)C(=O)Nc2cc(F)ccc21 (stereo unspecified) | -2 | · | · | -1 | · | ·
N#CC1C(=O)Nc2cccnc21 (stereo unspecified) | + | -2 | · | 9 | · | ·
COc1cc(OC)cc(C(=O)Nc2cc(-c3cn4cccnc4n3)ccc2C)c1 | + | -314 | -2 | 11 | 2 | 30
Cc1cc(-c2nc3ccccc3[nH]2)ccc1N | 174* | -58 | -2 | 9 | -1 | 16
COc1ccc(/C=N\NC(=O)c2ccc(F)cc2)cc1COc1ccccc1C(N)=O | 2 | 8 | 1 | 11 | 1 | 10
Nc1nnc(-c2cc3c(ccc4ccccc43)oc2=O)s1 | · | · | · | · | -1 | 54*
O=C(c1cc2cc3ccc(Cl)cc3nc2o1)N1CCC2(CC1)OCCO2 | -3 | 1 | 1 | 39* | -3 | 23
O=C1c2ccccc2C(=O)c2c1cccc2-n1nnc2ccccc21 | 2 | -7 | 1 | 1 | 1 | 23
O=C(Nc1ccccc1)c1ccccc1O | 8 | 0 | 2 | 17 | -1 | 5
CCOc1ccc(/C=C2\NCCc3cc(OCC)c(OCC)cc32)cc1OCC | · | 9 | · | · | · | ·
CCCCNC(=O)C(NC(=O)c1ccccc1)C(=O)c1ccccc1 (stereo unspecified) | · | 3 | · | · | · | ·
c1ccc(-c2nnsc2-c2ccccc2)cc1 | -2 | 17 | 2 | -11 | -3 | 87
C=CCN(CC=C)c1nc2ccccc2nc1C(C#N)C(=O)OC(C)C (stereo unspecified) | 36* | -8 | -63 | 10 | 3 | 3
Cc1ccsc1/C=N/NC(=O)c1nnn(-c2nonc2N)c1C(C)C | 2 | 18 | 0 | 34* | -2 | -7
Clc1ccc2nc(-c3ccco3)c(Cc3ccccc3)n2c1 | 3 | 8 | · | · | · | ·
O=C(Oc1ccc(Cl)c2cccnc12)C12CC3CC(CC(C3)C1)C2 | -3 | -13 | 0 | 17 | 0 | 9
CCC1CCCCN1CCCNC(=O)c1cn(CC)c2ccc(S(=O)(=O)N(C)C3CCCCC3)cc2c1=O (stereo unspecified) | -1 | 11 | 0 | 11 | -2 | 51*
COc1ccccc1N(CC(=O)N1CCCCCC1)S(=O)(=O)c1ccc(C)cc1 | -1 | 14 | 1 | -10 | -3 | 50*
CCN1CCN(c2nc3c(C)cccn3c(=O)c2/C=C(\C#N)C(=O)NCCCOC)CC1 | 143* | -81 | -193 | -5 | -3 | 12
COc1ccc(/C=N/Nc2nc(=O)[nH]nc2C)cc1OC | 3 | 24 | 0 | 48* | 3 | 9
Cc1nc(CN2CCC(c3ccccc3)CC2)cc(=O)[nH]1 | 1 | -12 | 13 | 8 | 4 | 53*
N/C(=N\N=C\c1ccc(O)c(O)c1)c1nonc1N | -2 | -7 | -4 | 41* | 0 | 18
Cc1cc(C(=O)O)ccc1-c1ccc(CO)o1 | 161* | -12 | 0 | 6 | 5 | 20

Screening results from PubChem BioAssay.
